Reference: PubChem BioAssay (NCI)
This is part of a sample that, as a whole, favours compounds with a hit. Of some 83,000 tested, about 20% had one in any assay.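 Activity criterion: percent growth below 10, measured after cells in 96-well plates were exposed to a single compound concentration for 48 hours.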 A number with no mark means an inactive call. Active and inactive are the calls of the source.

tested on: OVCAR-5 ovarian; assay: NCI-60 one-dose screen, 48 h (100 = growth as untreated, 0 = no growth, -100 = all killed); settings: 10 µM
Method: Growth inhibition of the OVCAR-5 human tumor cell line is measured as a screen for anti-cancer activity. Cells are grown in 96 well plates and exposed to the test compound for 48 hours. Compounds are tested at a single concentration, which is 10^-5 M for most compounds. The reported endpoint is percent growth (GI% or GIPRCNT), where numbers from 0 - 100% represent growth inhibition, and numbers from -100% - 0 represent cell death. For example, a value of 40 represents 60% growth inhibition. A value of 0 means no net growth occurred over the course of the experiment. A value of -40 indicates 40% of cells at the beginning of the experiment died by the end of the experiment. A value of -100 means all cells are dead at the end of the experiment.
NCI-60 Human Tumor Cell Lines Screen was performed using the standard one-dose NCI protocol, which is described in more detail at https://dtp.cancer.gov/discovery_development/nci-60/default.htm.
Compounds with GIPRCNT values below 10 were considered active. Activity score was based on GIPRCNT using the following formula: […]
Score is 0 for GIPRCNT values of 100 or above, 50 for GIPRCNT values of 0, and 100 for GIPRCNT values of -100.

SMILES | growth
CC(C)C1=C[C@@]23CC[C@@H]4[C@](C)(CCC[C@]4(C)C(=O)NCc4ccccc4)[C@H]2C[C@@H]1[C@H]1C(=O)CCC(=O)[C@H]13 | 83.8%
N[C@@H](CSSC[C@H](N)C(=O)Nc1ccc(OCC2CCCC2)cc1)C(=O)Nc1ccc(OCC2CCCC2)cc1 | -100% (active)
C=C[C@@]12CN3CC[C@]1(O)[C@@](C(=O)OC)(CO2)c1[nH]c2ccccc2c1C3 | 49.2%
O=C(O)CCCCCCCCCCN1C(=O)/C(=C/c2cnc(-c3ccccc3)s2)SC1=S | 109%
Cc1ccc(-c2cc(-c3cc4ccccc4nc3Cl)[nH]c(=S)n2)cc1 | 87%
CN(C(=O)c1ccc(C(C)(C)C)cc1)c1sc2c(c1C#N)CCC(=O)C2 | 8.47% (active)
CN1CCN(c2ccc(C(=O)/C=C/c3cc(Br)ccc3F)cc2)CC1 | 135%
O=C(NO)c1ccc(-c2nc3ccc4[nH]ncc4c3c3c2CCCC3)cc1 | -1.66% (active)
CONC[C@]1(C)C=C2C(=O)[C@](C)(O)C3(CC3)C(C)=C2[C@H]1O | -44.2% (active)
CCCCOc1ccc(Nc2nc3ccccc3nc2Nc2ccc(OCCCC)cc2)cc1 | 128%
N#Cc1c(NC(=O)c2cccc(C(F)(F)F)c2)sc2c1CCC(O)=C2 | 119%
COc1ccc2cc([C@H](C)C(=O)NCc3ccccc3)ccc2c1 | 53.8%
C=C[C@H]1[C@H](O[C@@H]2OC(CO)[C@@H](O)[C@H](O)C2OC(=O)c2c(O)cc(O)cc2-c2cccc(O)c2)OC=C2C(=O)OCC[C@H]21 (stereo not given in full) | 100%
CCOC(=O)C1=C(N)N(c2ccc(C)cc2)C2=C(C(=O)CC(C)(C)C2)C1c1ccccc1OC (stereo not given) | 104%
O=C(N=Nc1c(O)[nH]c2ccc(Br)cc12)c1ccc2nc(-c3ccccc3)[nH]c2c1 | -5.18% (active)
O=c1c2ccccc2nc(COc2ccccc2)n1/N=C/c1ccc(N2CCCC2)cc1 | 96.6%
CN1C(=O)N(C)C2SC(N/N=C/C=C/c3ccccc3)=NC21 (stereo not given) | 92.8%
Cc1ccn2c(C(=O)c3ccc(Br)cc3)cc(-c3cc(-c4ccc(N(C)C)cc4)c(C#N)c(N)n3)c2c1 | 66%
CC(C)CCSc1nc(NC2CC2)c(C#N)c(-c2ccc(C(C)C)cc2)n1 | 111%
COc1cc(/C=C/C(=O)c2cc(OC)c(OC)c(OC)c2)ccc1Oc1nc(Nc2ccc(F)cc2)nc(N(C)C)n1 | -44.7% (active)

SMILES | growth
O=C1Nc2ccc(F)cc2/C1=C/c1cccc(OCc2ccccn2)c1 | 60.4%
O=c1[nH][nH]c(Nc2ccccc2)c1N=Nc1ccc(F)cc1 | 112%
CC(C)NC(=O)c1cc(-c2ccc(NC(=O)Nc3ccc(N4CCN(C)CC4)c(C(F)(F)F)c3)cc2)nc2cccnc12 | -99.5% (active)
O=C1Nc2ccc(F)cc2/C1=C/c1cccc(OCc2ccccc2)c1 | 66%
CCCCCc1ccc(S(=O)(=O)N(C(C)=O)c2cc(-c3csc(N(C)C(C)=O)n3)ccc2N2CCN(C)CC2)cc1 | 57.6%
O=C(NCCCCC(c1ccc(F)cc1)c1ccc(F)cc1)NCCCc1cccnc1 | 27.9%
CCOC(=O)CNC(=O)CN(Cc1ccccc1)C(=O)[C@@]1(C)CCC[C@]2(C)[C@H]3CC4C(C(C)C)=C[C@]3(CC[C@H]21)[C@@H]1C(=O)CCC(=O)[C@H]41 | 97.8%
CC(=O)NS(=O)(=O)c1ccc(NC(=O)CSC2=NC(c3ccccc3)C(C(C)=O)=C(C)N2)cc1 (stereo not given) | 104%
O=C(Nc1ccc(OCc2ccccc2)cc1)Nc1ccc(Cl)c(C(F)(F)F)c1 | 18.5%
CC(=O)Oc1ccccc1C(=O)Oc1ccc(C(=O)/C=C/c2ccncc2)cc1 | 62.7%
Nc1cc(-c2cccc(C(=O)NCc3ccc4c(c3)OCO4)c2)ccn1 | 121%
COc1cc(/C=N/NC(=O)c2ccc3nc(-c4ccc(Cl)cc4)[nH]c3c2)cc(OC)c1OC | 62.6%
CCN1CCN(c2ccc(NC(=O)Nc3ccc(-c4cc(C(=O)NC)c5ncccc5n4)cc3)cc2C(F)(F)F)CC1 | -100% (active)
COC[C@@H](CC(C)C)N=C1NC(=O)/C(=C/c2ccc3ncsc3c2)N1 | -21.7% (active)
COC(=O)CC1CC1C1Cc2c(nc(N(C)S(C)(=O)=O)nc2C(C)C)-c2ccc(F)cc21 (stereo not given) | 90%
O=C(NCCCCCCCCCC[P+](c1ccccc1)(c1ccccc1)c1ccccc1)c1ccc(-n2nc(-c3ccccc3O)nc2-c2ccccc2O)cc1 | -94% (active)
CCOC(=O)c1c(CSc2ccccc2)n(C)c2cc(CN(C)C)c(O)c(CN(C)C)c12 | 63.4%
O=C(CSc1nnc(-c2c[nH]c3ccccc23)n1-c1ccccc1)Nc1ccc(C(=O)/C=C/c2cccc([N+](=O)[O-])c2)cc1 | 103%
CCOc1ccc(/C=N/NC(=O)Cn2nc(Cc3ccccc3)c3onc(C)c3c2=O)cc1 | 60.9%
COc1ccc(/C=N/N=C(\C)c2ccc3c(c2)Nc2ccccc2S3)cc1O | 71.4%
